Reference: PubChem BioAssay (NCI)
Values joined by “and” are separate entries in the source; they are usually repeats but may differ in a detail not shown here. Identical values can stand only once. The panel holds about 79,000 compounds, 15% with a hit somewhere; the sample as a whole holds those more often. Some compounds were tested as several samples or in several runs, with calls that do not always agree. Active and inactive are the calls of the source. No stated cut-off is given here; in the data, active means growth inhibition above about 70%; inactive means the rest.

Key:
[1] = NCI Yeast Anticancer Drug Screen. Data for the rad52 strain (AID 147);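 further: 0% = growth of vehicle-treated control cultures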; conditions: S. cerevisiae rad52 mutant growth inhibition, stronger effect = higher value
How it was run: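 Screen used a yeast mutant impaired in DNA repair. After compound exposure, growth was measured. Values reflect inhibition compared with vehicle-treated cells.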

[2] = NCI Yeast Anticancer Drug Screen. Data for the wt1 strain (AID 149);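 further: 0% = growth of vehicle-treated wt1 cultures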; conditions: S. cerevisiae wt1 strain (SPY 50644) growth inhibition, stronger effect = higher value
How it was run: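 Measured: growth of wt1 yeast under compound versus vehicle treatment, reported as inhibition.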

[3] = NCI Yeast Anticancer Drug Screen. Data for the rad50EPP+ strain (AID 151);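 further: 0% = growth of vehicle-treated control cultures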; conditions: S. cerevisiae rad50 mutant strain, stronger effect = higher value
How it was run: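 Exposing the rad50EPP+ strain to each compound, growth was compared with vehicle-only cultures to give inhibition.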

[4] = NCI Yeast Anticancer Drug Screen. Data for the mgt1 strain (AID 153); conditions: S. cerevisiae mgt1 mutant growth inhibition, stronger effect = higher value
How it was run: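 Genetically defined yeast (mgt1) treated with compound; inhibition of growth expressed against vehicle-treated controls.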

[5] = NCI Yeast Anticancer Drug Screen. Data for the rad50 strain (AID 155);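 further: 0% = growth of vehicle-only cultures of the same strain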; conditions: S. cerevisiae rad50 strain growth inhibition, stronger effect = higher value
How it was run: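 Growth of the mutant yeast was measured after compound exposure and referenced to vehicle-treated cultures.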

[6] = NCI Yeast Anticancer Drug Screen. Data for the mec2-1 strain (AID 157); conditions: S. cerevisiae mec2-1 strain, stronger effect = higher value
How it was run: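 Readout is yeast growth inhibition, normalised to vehicle-treated controls, in the mec2-1 strain exposed to compound.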

[7] = NCI Yeast Anticancer Drug Screen. Data for the sgs1 mgt1 strain (AID 161);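 further: 0% = growth of cultures given vehicle only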; conditions: S. cerevisiae sgs1 mgt1 strain, stronger effect = higher value
How it was run: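 Yeast cells carrying a defined DNA-repair defect were exposed to test compounds. Growth inhibition was measured relative to vehicle-treated controls.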

[8] = NCI Yeast Anticancer Drug Screen. Data for the CLN2oe strain (AID 163);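 further: 0% = growth of vehicle-only control cultures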; conditions: S. cerevisiae CLN2oe strain, stronger effect = higher value
How it was run: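 Values reflect how much compound exposure reduced yeast growth, referenced to vehicle-exposed cells. Assay organism is a strain with a defined genetic change affecting cell-cycle control.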

[9] = NCI Yeast Anticancer Drug Screen. Data for the cln2 rad14 strain (AID 165);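 further: 0% = growth equal to vehicle treated cultures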; conditions: S. cerevisiae cln2 rad14 strain, stronger effect = higher value
How it was run: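 Relative to vehicle controls, growth inhibition of compound-treated cln2 rad14 yeast was recorded.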

[10] = NCI Yeast Anticancer Drug Screen. Data for the bub3 strain (AID 167); conditions: S. cerevisiae bub3 mutant strain, stronger effect = higher value
How it was run: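 Whole-cell yeast assay. The mutant strain was incubated with compounds, and growth inhibition was determined by comparison with vehicle-treated cells.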

[11] = NCI Yeast Anticancer Drug Screen. Data for the wt2 strain (AID 169);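 further: 0% = growth of vehicle-treated yeast cultures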; conditions: S. cerevisiae wt2 strain growth inhibition, stronger effect = higher value
How it was run: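 Values express reduction in yeast growth under compound treatment, referenced to vehicle-treated cells.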

[12] = NCI Yeast Anticancer Drug Screen. Data for the mlh1 strain (AID 171);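 further: 0% = growth of vehicle-treated control cultures of the same strain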; conditions: S. cerevisiae mlh1 strain growth inhibition, stronger effect = higher value
How it was run: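 Steps: expose the defined-mutant yeast strain to compound; expose a parallel culture to vehicle; measure growth; express compound effect as inhibition relative to the vehicle culture.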

[13] = NCI Yeast Anticancer Drug Screen. Data for the sgs1 strain (AID 173);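 further: 0% = growth of vehicle-only control cultures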; conditions: S. cerevisiae sgs1 mutant, stronger effect = higher value
How it was run: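 Treat defined-mutant yeast with compound; measure growth; calculate inhibition relative to vehicle-treated cells.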

[14] = NCI Yeast Anticancer Drug Screen. Data for the mlh1 rad18 strain (AID 175); conditions: S. cerevisiae mlh1 rad18 strain growth inhibition, stronger effect = higher value
How it was run: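 Test agents were incubated with a yeast strain of defined genotype (DNA damage repair defect). Inhibition of growth was derived by comparison with vehicle-exposed cultures.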

[15] = at 5.0 µM (retest, dose inferred, filed as 0.5)
[16] = at 50.0 µM (retest, dose inferred, filed as 5.0)

Measured: growth inhibition

Cc1nc2c(Br)cc(Br)cc2c(=O)n1-c1ccccc1NC1OCC(O)C(O)C1O (stereo not drawn)
88.5% (active) and 61.5% (inactive): [7]; at 50.0 µM
active: [1]; at 100.0 µM 97% | [2]; at 100.0 µM 93% | [4]; at 100.0 µM 97% | [5]; at 50.0 µM 94.5% and 89.8% | [5]; at 100.0 µM 96% | [6]; at 100.0 µM 96% | [8]; at 33.0 µM 72% | [8]; at 100.0 µM 97% | [9]; [16] 95% and 85% | [10]; at 50.0 µM 97.2% and 78.4% | [10]; at 100.0 µM 96% | [11]; at 100.0 µM 96% | [12]; at 100.0 µM 92% | [13]; at 100.0 µM 88% | [14]; [16] 93% and 74% | [14]; at 50.0 µM 95.2% and 82.2%
75% (active) and 23% (inactive): [6]; [16]
70.8% (active) and 22.4% (inactive): [6]; at 50.0 µM
92% (active) and 51% (inactive): [10]; [16]
74% (active) and 68% (inactive): [5]; [16]
91.5% (active) and 60.1% (inactive): [9]; at 50.0 µM
inactive: [1]; at 1.2 µM 1% | [1]; at 3.7 µM 4% | [1]; at 11.0 µM 25% | [1]; at 33.0 µM 44% | [2]; at 1.2 µM -50% | [2]; at 3.7 µM 3% | [2]; at 11.0 µM 9% | [2]; at 33.0 µM 28% | [3]; at 1.2 µM 37% | [3]; at 3.7 µM 36% | [3]; at 11.0 µM 17% | [3]; at 33.0 µM 20% | [3]; at 100.0 µM 8% | [4]; at 1.2 µM 25% | [4]; at 3.7 µM 21% | [4]; at 11.0 µM 20% | [4]; at 33.0 µM 39% | [5]; at 1.2 µM 0% | [5]; at 3.7 µM 6% | [5]; [15] 10% and 17% | [5]; at 11.0 µM 18% | [5]; at 33.0 µM 63% | [6]; at 1.2 µM 7% | [6]; at 3.7 µM 9% | [6]; [15] 10% and 22% | [6]; at 11.0 µM 14% | [6]; at 33.0 µM 38% | [7]; [15] 12% and 11% | [7]; [16] 13% and 24% | [8]; at 1.2 µM 40% | [8]; at 3.7 µM 35% | [8]; at 11.0 µM 44% | [9]; [15] 40% and -2% | [10]; at 1.2 µM 11% | [10]; at 3.7 µM 5% | [10]; [15] 20% and 14% | [10]; at 11.0 µM 8% | [10]; at 33.0 µM 47% | [11]; at 1.2 µM 2% | [11]; at 3.7 µM 4% | [11]; at 11.0 µM 10% | [11]; at 33.0 µM 43% | [12]; at 1.2 µM 0% | [12]; at 3.7 µM 4% | [12]; at 11.0 µM 12% | [12]; at 33.0 µM 36% | [13]; at 1.2 µM 2% | [13]; at 3.7 µM 5% | [13]; at 11.0 µM 13% | [13]; at 33.0 µM 41% | [14]; [15] -23% and 18%
